Assay results published in PubChem BioAssay (Tox21).
Results filed as inconclusive are left out. Where a call stands in place of a potency, no number is given. Unmarked numbers belong to inactive results. The source made the active and inactive calls. The call rests on the fitted dose curve; in most records, active means well fitted inhibition curve with a large enough effect in the repeat runs; inconclusive means weak or mixed curves; inactive means no such curve, though single readings can be large or run the other way.

target: Cytochrome P450 3A4 (Homo sapiens) (UniProt P08684); experiment: Cytochrome P450 Family 3 Subfamily A Member 4 (CYP3A4) small molecule antagonists: luciferase reporter qHTS assay (AID 1671201); conditions: P450-Glo CYP3A4 enzyme, luciferin luminescence, 1 h; series mostly up to 115 µM; further: nearly all actives have a fitted effect of over 50% in size
Sequence (P08684 whole entry, looked up): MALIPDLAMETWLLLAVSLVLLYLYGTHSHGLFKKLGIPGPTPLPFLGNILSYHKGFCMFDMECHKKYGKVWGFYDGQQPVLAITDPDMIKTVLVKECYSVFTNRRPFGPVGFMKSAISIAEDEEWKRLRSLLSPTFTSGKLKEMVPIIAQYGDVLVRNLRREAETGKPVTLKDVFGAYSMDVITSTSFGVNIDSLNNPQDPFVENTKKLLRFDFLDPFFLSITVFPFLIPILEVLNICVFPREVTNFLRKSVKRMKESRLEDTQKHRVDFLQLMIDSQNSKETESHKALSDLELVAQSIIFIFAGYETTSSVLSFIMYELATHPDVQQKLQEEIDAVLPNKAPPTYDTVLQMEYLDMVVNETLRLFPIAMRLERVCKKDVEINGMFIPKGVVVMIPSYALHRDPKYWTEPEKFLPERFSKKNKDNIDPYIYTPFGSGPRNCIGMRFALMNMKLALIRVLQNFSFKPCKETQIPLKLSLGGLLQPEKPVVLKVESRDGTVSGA
How it was run: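 Relative luminescence units after 20 min with luciferin detection reagent served as read-out. Beforehand, CYP3A4 turned over a proluciferin substrate for 1 h at room temperature with NADPH regeneration, following 10 min compound preincubation.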
Potency means the concentration at half of the fitted maximal effect.

SMILES	Potency	activity change, negative = inhibition
CC1(C)CO[C@@H](CC(=O)O)CN1	inactive	
CN1CC(=O)NC1=N	inactive	
C[C@H]1C[C@@H](O)CC(C)(C)C1	inactive	
C[N+](C)(C)CC(O)CC(=O)[O-] (configuration not stated)	inactive	
CS(=O)(=O)O	inactive	
CCN1CCC[C@H]1CNC(=O)c1c(O)c(Cl)cc(Cl)c1OC	inactive	
CCS(=O)(=O)c1ccc(OC)c(C(=O)OC)c1	inactive	
OCCOc1ccc(OCCO)cc1	inactive	
Cc1nc2c([nH]1)c(=O)n(C)c(=O)n2Cc1ccco1	inactive	
O=C(O)c1ccccc1OP(=O)(O)O	inactive	
CC[N+](C)(C)c1cccc(O)c1	inactive	
CC/C=C\CC/C=C/C(OCC)OCC	31.7 µM (active)	
c1ccc([C@H]2CN3CCSC3=N2)cc1	inactive	
CCCCC(CC)COC(=O)c1ccccc1O (configuration not stated)	inactive	
CCCN(CCC)CCc1cccc2c1CC(=O)N2	inactive	
NC(CSCC(=O)O)C(=O)O (configuration not stated)	inactive	

SMILES	Potency	activity change, negative = inhibition
CC/C=C\CCOC(C)=O	inactive	
O=Cc1cccc([N+](=O)[O-])c1	inactive	
Nc1nc2c(ncn2COC(CO)CO)c(=O)[nH]1	inactive	
CC(=O)OCC(CCn1cnc2cnc(N)nc21)COC(C)=O	inactive	
NS(=O)(=O)c1cc(C(=O)O)cc(N2CCCC2)c1Oc1ccccc1	inactive	
Nc1c2c(nc3ccccc13)CCCC2O (configuration not stated)	inactive	
O=C(O)CN(CCOCCOCCN(CC(=O)O)CC(=O)O)CC(=O)O		0.649% [at 0.435 µM]
O=C(CCCN1CCC(O)(c2cccc(C(F)(F)F)c2)CC1)c1ccc(F)cc1	inactive	
O=[N+]([O-])c1ccc(F)cc1F	inactive	
CN1N=C(C(N)=O)CCC1=O	inactive	
Cc1sccc1Br	inactive	
O=C1OC(=O)C2CCCCC12 (configuration not stated)	inactive	
CC(=O)OC/C=C(\C)CC/C=C(\C)CCC=C(C)C	10 µM (active)	
Cc1cccn2c(=O)c(-c3nnn[nH]3)cnc12		2.55% [at 23.6 µM]
N=c1nc(N2CCCCC2)cc(N)n1O	inactive	
CCC(C)C1CCCCC1=O (configuration not stated)	inactive	
